Only some compounds are listed: those with a hit (about 12% of all), similar ones and a draw of the others.
G9a inh: blocks human histone lysine methyltransferase G9a. Potency, µM (top dose mostly 102 µM), usual class: inhibitors. G9a H3K9 monomethylation, AlphaScreen, 2 h. 350,000 compounds, 8.8% hits. Q96KQ7; note: nearly all actives have a fitted effect of over 75% in size
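AlphaScreen read-out: biotin-H3K9 peptide (500 nM) methylation by 20 nM enzyme with 20 uM SAM, 2 h at room temperature after 15 min compound preincubation; anti-monomethyl H3K9 antibody plus donor/acceptor beads, 10 min dark.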
PLK1 PBD block: inhibitors of human PLK1 polo-box domain binding; AID 720504; P53350; Potency, µM, hits mostly inhibitors; 360,000 compounds, 2.8% hits; Plk1 PBD binding of FITC phosphopeptide, fluorescence polarization; note: series mostly up to about 57 µM; nearly all actives have a fitted effect of over 65% in size
HP1b binding inh: blocks HP1-beta chromodomain binding to methylated histone tails | P83916 | AlphaScreen HP1-beta / biotin-H3K9me3 peptide binding | Potency, µM (titrated, usually from 114 µM), hits mostly inhibitors | 390,000 compounds, 0.56% hits | AID 540317; note: nearly all actives have a fitted effect of over 70% in size
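HP1-beta protein (50 nM final) preincubated 30 min at room temperature with biotinylated H3(1-18)K9me3 peptide (50 nM) in PBS pH 7.4, 0.01% Tween-20, then compound added for 30 min. AlphaScreen streptavidin donor/nickel chelate acceptor beads (10 ug/mL final), 30 min dark, luminescence read.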
JMJD2A Tudor: blocks the human JMJD2A Tudor domain; O75164; AlphaScreen JMJD2A-Tudor / H3K4me3 peptide binding; Potency, µM (highest dose often 114 µM), usual class: inhibitors; 390,000 compounds, 4.4% hits; note: nearly all actives have a fitted effect of over 50% in size
BAZ2B block: inhibitors of human BAZ2B bromodomain; Q9UIF8; AlphaScreen BAZ2B-H3K14Ac peptide displacement; Potency, µM (series often up to 114 µM), usual class: inhibitors; 360,000 compounds, 4.4% hits; note: nearly all actives have a fitted effect of over 60% in size
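Complex of BAZ2B and biotin-H3K14Ac (50 nM apiece) forms over 30 min at RT, then faces library compounds up to 110 uM for another 30 min; AlphaScreen beads added, 20 min dark incubation, luminescence read.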
PI5P4Ka inh: blocks human PI5P4K alpha kinase activity | PI5P4Kalpha enzyme, ADP-Glo luminescence, 60 min; active compounds read low | max response, % | 330,000 compounds, 1.2% hits; active = max response of -50% or lower; inconclusive = between -30% and -50%; inactive = -30% or higher; note: value at the top dose of about 77 µM
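ADP-Glo luminescence end-point read after a 60 min room-temperature kinase reaction of PI5P4Kalpha plus substrate, initiated with ATP at 5 microM final. Buffer: 0.038 M HEPES pH 7.4, EGTA, 0.1% CHAPS, 5% DMSO.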
A number is an active result; [ ] = another dose, or the depositor's remark. Unless noted, calls come from the whole dose curve; as a rule, active = well fitted curve in the direction sought with a large enough effect; inconclusive = small, poorly fitted or top-dose-only effect, or another doubt; inactive = no such curve, though single readings can be large; an effect the other way counts as inactive or inconclusive.

For CCc1ccccc1OCCCCCNCCO the results were G9a inh inactive[12.7 µM], PLK1 PBD block inactive, HP1b binding inh inactive, JMJD2A Tudor inactive and BAZ2B block inactive.
Screening CN(C)/C=C/C(=O)c1ccccc1 returned PLK1 PBD block inactive, HP1b binding inh inactive, JMJD2A Tudor inactive, BAZ2B block inactive and PI5P4Ka inh inactive.
`COc1cccc(CN(C)C(=O)CC[C@H]2O[C@@H](n3ccc(=O)[nH]c3=O)[C@H](O)[C@@H]2O)c1` gave PLK1 PBD block inactive and PI5P4Ka inh inactive.
For Nc1cc(N)cc(Cc2ccccc2)c1 the results were PLK1 PBD block inactive and PI5P4Ka inh inconclusive.
Screening COC(=O)C1=C(C)N(CCCC(=O)O)C(=O)NC1c1ccccc1OS(=O)(=O)c1ccc([N+](=O)[O-])cc1 (stereo not drawn) returned PLK1 PBD block inactive, HP1b binding inh inactive, JMJD2A Tudor inactive and PI5P4Ka inh -105.
For O=C(/C=C/c1cccc([N+](=O)[O-])c1)NC(=S)Nc1ccccc1C(=O)O the results were G9a inh 45µM and BAZ2B block inactive.
Screening CC1(C)Cc2c(ccc3ccccc23)/C(=C/C#N)N1 returned G9a inh 50µM, PLK1 PBD block inactive, HP1b binding inh inactive, JMJD2A Tudor inconclusive and BAZ2B block inactive.
Screening CCOC(=O)c1c(CN2CCN(C)CC2)oc2ccc(OC)cc12 returned G9a inh inconclusive, PLK1 PBD block inactive, HP1b binding inh inactive, JMJD2A Tudor inconclusive, BAZ2B block 79.4µM and PI5P4Ka inh inactive.
`O=C(O)c1cc(O)c2c(c1)C(=O)c1cc(O)cc(O)c1C2=O` gave G9a inh inactive[12.7 µM], PLK1 PBD block inconclusive, HP1b binding inh inactive, JMJD2A Tudor inconclusive, BAZ2B block 50µM and PI5P4Ka inh -86.
Screening O=c1c2ccccc2sn1-c1ccc(Cl)cc1Cl returned PLK1 PBD block 2.7µM and PI5P4Ka inh -105.
For c1ccc2[nH]c3cc4ncnc4cc3nc2c1 the results were G9a inh inactive, PLK1 PBD block 24µM, HP1b binding inh inactive, JMJD2A Tudor inactive, BAZ2B block inactive and PI5P4Ka inh inactive.
Screening N#CC1=C(N)C(C#N)(C#N)C2(CCC3(CC2)OCCO3)C2CC3(CC=C12)OCCO3 (stereo not drawn) returned G9a inh inactive, PLK1 PBD block inactive, HP1b binding inh inactive, JMJD2A Tudor inactive and BAZ2B block 100µM.
For COc1ccc(NC(=O)CCNC(=O)c2ccco2)cc1Cl the results were G9a inh inactive, PLK1 PBD block inactive, HP1b binding inh inactive, JMJD2A Tudor inactive, BAZ2B block inactive and PI5P4Ka inh inactive.
For Cc1nc(Cl)cc(N/N=C/c2ccc(O)cc2)n1 the results were G9a inh inactive, PLK1 PBD block inactive, HP1b binding inh inactive, JMJD2A Tudor inactive, BAZ2B block inactive and PI5P4Ka inh inactive.
CC(C)CC(=O)Nc1nc2nc(-c3ccccc3)cc(=O)n2[nH]1 was read as G9a inh inconclusive, HP1b binding inh inactive, JMJD2A Tudor inconclusive and BAZ2B block 50.1µM.
Screening CCCCNc1c(-c2ccc(OC)c(Sc3ccc(OC)cc3)c2)nc2cnccn12 returned PLK1 PBD block inactive, HP1b binding inh inactive, JMJD2A Tudor inconclusive and PI5P4Ka inh inactive.
For O=C(N/N=C\c1ccc([N+](=O)[O-])s1)C1COc2ccccc2O1 (stereo not drawn) the results were G9a inh inactive, PLK1 PBD block inactive, HP1b binding inh inactive, JMJD2A Tudor inconclusive, BAZ2B block inactive and PI5P4Ka inh inactive.
`CCOC(=O)C1=C(C)N(CCCCCC(=O)O)C(=O)NC1c1ccc([N+](=O)[O-])cc1` (stereo not drawn) gave G9a inh inconclusive, PLK1 PBD block inactive, HP1b binding inh inactive, JMJD2A Tudor inactive, BAZ2B block inactive and PI5P4Ka inh inactive.

Screens: PubChem, National Center for Advancing Translational Sciences (NCATS)
